Laboratory results published in PubChem BioAssay (Tox21).
Results filed as inconclusive are left out. Calls of active or inactive are those of the source. The call rests on the fitted dose curve.

target: Peroxisome proliferator-activated receptor delta (Homo sapiens) (UniProt Q03181); test: qHTS assay to identify small molecule agonists of the peroxisome proliferator-activated receptor delta (PPARd) signaling pathway (AID 743212); conditions: HEK293H PPARd-UAS-bla, beta-lactamase FRET ratio, 17 h; series mostly up to 62.6 µM
Source text: U.S. Tox21 Program National Center for Advancing Translational Sciences [NCATS] NIH Chemical Genomics Center [NCGC] U.S. Environmental Protection Agency [EPA] National Institutes of Environmental Health Sciences [NIEHS] National Toxicology Program [NTP] U.S. Food and Drug Administration [FDA] Tox21 Assay Overview: The peroxisome proliferator-activated receptors (PPARs) are lipid-activated transcription factors of the nuclear receptor superfamily with three distinct subtypes namely PPAR alpha, PPAR delta (PPARd) and PPAR gamma. All these subtypes heterodimerizes with Retinoid X receptor (RXR) and have different physiological functions. […] To identify the compounds that activate PPAR-delta signaling, GeneBLAzer PPAR delta UAS-bla HEK293H cell line (Invitrogen, Carlsbad, CA, USA) containing a beta-lactamase reporter gene under the control of an Upstream Activator Sequence (UAS) was used to screen the Tox21 compound library.
Tox21 Assay Protocol Summary: PPARd-bla cells were dispensed at 3000 cells/6uL/well in 1536-well black wall/clear bottom plates using a Multidrop Combi (Thermo Fisher Scientific, Waltham, MA) dispenser. After the assay plates were incubated at 37 C and 5% CO2 for 5 h, 23 nL of compounds dissolved in DMSO, positive controls or DMSO only was transferred to the assay plate by a Pintool station (Kalypsys, San Diego, CA). The assay plates were incubated at 37C for 17 h. After 1 uL of LiveBLAzerTM B/G FRET substrate was added using a Bioraptr Flying Reagent Dispenser (FRD) workstation (Beckman Coulter, Indianapolis, IN, USA), the plates were incubated at room temperature for 2 h, and fluorescence intensity was measured by an Envision plate reader (PerkinElmer, Shelton, CT).
On the % scale 0 is the no-effect control and ±100 the full control effect.

Peroxisome proliferator-activated receptor delta (Homo sapiens), sequence (Q03181 whole entry, looked up): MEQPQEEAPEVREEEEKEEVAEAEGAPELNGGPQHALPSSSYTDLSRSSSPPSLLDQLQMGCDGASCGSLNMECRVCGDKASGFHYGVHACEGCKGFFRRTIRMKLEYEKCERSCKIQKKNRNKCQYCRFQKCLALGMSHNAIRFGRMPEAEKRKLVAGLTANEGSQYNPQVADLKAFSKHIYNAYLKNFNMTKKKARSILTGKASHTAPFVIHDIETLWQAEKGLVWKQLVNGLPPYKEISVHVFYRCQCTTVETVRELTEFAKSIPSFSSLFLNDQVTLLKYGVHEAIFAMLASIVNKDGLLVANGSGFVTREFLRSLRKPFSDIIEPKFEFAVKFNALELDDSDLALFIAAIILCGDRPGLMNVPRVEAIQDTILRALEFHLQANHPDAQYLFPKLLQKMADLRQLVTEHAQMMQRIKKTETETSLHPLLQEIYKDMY

Row | Structure (SMILES) | outcome | activation
1 | O=[N+]([O-])c1c(Cl)cc(Cl)cc1Cl | inactive | 
2 | CCCCOC(=O)[C@H](C)O | inactive | 
3 | CC/C(C)=N\O[Si](C)(O/N=C(\C)CC)O/N=C(\C)CC | inactive | 
4 | CC(C)CCOC(=O)c1ccccc1 | inactive | 
5 | Cc1c(C(=O)c2c[nH]n(C)c2=O)ccc(S(C)(=O)=O)c1C1=NOCC1 | inactive | 
6 | C=CCCCC | inactive | 
7 | CC1=C(O)C(=O)C(C)O1 (stereo not given) | inactive | 
8 | CC/C=C\CCOC(=O)c1ccccc1O | inactive | 
9 | COCCc1ccccn1 | inactive | 
10 | C/C(=C1\CCOC(=O)S1)N(C=O)Cc1cnc(C)nc1N | inactive | 
11 | N#Cc1ccccc1O | inactive | 
12 | ONc1ccccc1 | inactive | 
13 | C/C=C(\C)C(C)=O | inactive | 
14 | CC(O)COC(C)(C)C (stereo not given) | inactive | 
15 | CCC(C)C(C)=O (stereo not given) | inactive | 
16 | CN1CCOC(c2ccccc2)c2ccccc2C1 (stereo not given) | inactive | 
17 | O=C1CCC(=O)N1Cl | inactive | 
18 | Cc1c(NC(=O)c2cccnc2)c(=O)n(-c2ccccc2)n1C | inactive | 
19 | CC(C)NC(=O)c1ccc(C=O)cc1 | inactive | 
20 | CCCCCCCCCCCCCBr | inactive | 

Row | Structure (SMILES) | outcome | activation
21 | COc1cc2c(cc1OC)C(=O)C(CC1CCN(Cc3ccccc3)CC1)C2 (stereo not given) | inactive | 
22 | CCCCCC(C)O (stereo not given) | inactive | 
23 | CNCCS(=O)(=O)O | inactive | 
24 | CCOc1cccc(N)c1 | inactive | 
25 | CCOC(CN1CCN(CC(C)C(=O)c2ccccc2)CC1)c1ccccc1 (stereo not given) | inactive | 
26 | CC(C)[C@H]1CC[C@H](C)C[C@@H]1O | inactive | 
27 | CCCCOC(=O)C(C)O (stereo not given) | inactive | 
28 | CCC(=O)CC | inactive | 
29 | COC(=O)c1cc(Cl)cc(Cl)c1 | inactive | 
30 | Cn1nnc2c(C(N)=O)ncn2c1=O | inactive | 
31 | CC(C)C1OCCN1CCOC(=O)NCCCCCCNC(=O)OCCN1CCOC1C(C)C (stereo not given) | inactive | 
32 | OCC1(CO)COCOC1 | inactive | 
33 | CC1c2ccccc2CN1NC(=O)c1ccc(Cl)c(S(N)(=O)=O)c1 (stereo not given) | inactive | 
34 | CC(C)C[C@@H]1[C@H](c2ccccc2)OC(=O)N1CCCN1CCCCCC1 | inactive | 
35 | Cc1ccnc(N)c1 | inactive | 
36 | CC(C)NCC(O)c1ccc2ccccc2c1 (stereo not given) | inactive | 
37 | O=S(=O)(O)c1ccc2c(N=Nc3ccc(S(=O)(=O)O)c4ccccc34)c(O)c(S(=O)(=O)O)cc2c1 |  | 0.0676% [at 5.95 µM] (inactive)
38 | CCCC(=O)OC/C=C(\C)CCC=C(C)C | inactive | 
39 | CO[Si](CCCn1c(=O)n(CCC[Si](OC)(OC)OC)c(=O)n(CCC[Si](OC)(OC)OC)c1=O)(OC)OC | inactive | 
40 | c1ccc2cnccc2c1 | inactive | 
